Assay outcomes from PubChem BioAssay.
HSF1 inh: HSF1 inhibition | NIH3T3-HGL HSE-luciferase, MG132-induced, luminescence 8 h; hits give low values | activity change, negative = inhibition, % at 7.5 µM (by protocol) | 0.77% of 300,000 active;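 active = more than half of replicate wells show activity change below -50%, luminescence cut by over half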;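 also: luciferase reports HSF-1 transcriptional activity via heat shock element; 0% = median of DMSO wells and -100% = zero luminescence signal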
C8 TRAIL sens: sensitizes caspase-8 expressing cells to TRAIL. NB7+C8 cells + TRAIL, ATPlite viability luminescence. 1% of 360,000 active. AID 624354. inhibition (viability loss, TRAIL sensitization), % at 10 µM;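 active = compounds causing at least 50% loss of cell viability in the single-dose screen, relative to plate controls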
HSP90 inh: inhibitors of HSP90 luciferase refolding in rabbit reticulocyte lysate | luciferase refolding luminescence, 3 h | inhibition, % at 5.6 µM | 0.91% of 290,000 active;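 active = inhibition above the screen-wide mean plus 3 SD, computed separately per campaign, cut at about 16% in these data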;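 also: 0% = DMSO wells and 100% = 60 µM geldanamycin wells; inhibitors lower the luminescence because luciferase stays unfolded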
STAT1 inh: STAT1 signaling inhibition; NIH 3T3 STAT1-luciferase reporter, IFN-gamma, luminescence; 0.35% of 200,000 active; inhibition, % at 5.5 µM;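 active = inhibition above a set limit, the mean inhibition across all tested compounds plus 3 SD, cut at about 34% in these data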;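 also: 0% = IFN-gamma with DMSO and 100% = IFN-gamma with 300 µM nifuroxazide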
STAT3 inh-1: inhibitors of IL-6 induced STAT3 signaling; U3A cells, IL-6 STAT3-luciferase reporter, luminescence; host cell line lacks STAT1; inhibition, % at 5.5 µM; 0.89% of 190,000 active;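 active = inhibition above the mean inhibition across all screened compounds plus 3 SD, cut at about 44% in these data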;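 also: 0% = DMSO only wells and 100% = 100 µM nifuroxazide control wells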
PPC-1+TRAIL kill: compounds killing PPC-1 cancer cells with TRAIL present (potentiator screen, no TRAIL-free arm); cell killing (% activity), % at 4 µM or 5 µM; PPC-1 cells + TRAIL, ATPLite viability luminescence; AID 1443; 0.41% of 220,000 active;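 active = cell killing above 50% in the first pass at 4 µM, then a duplicate retest at 5 µM averaging 50% or more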;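 also: plate controls were cells with TRAIL plus DMSO for no effect and medium-only wells lacking cells for full effect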
STAT3 inh-2: STAT3 inhibition, confirmation assay. 45% of 1,200 active. inhibition, % at 5.7 µM. shares compounds with STAT3 inh-1. U3A cells, IL-6 STAT3 luciferase reporter, luminescence; cell line lacks STAT1;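 active = inhibition above the hit cutoff computed for the primary STAT3 screen, cut at about 44% in these data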;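 also: 0% = IL-6 plus DMSO and 100% = IL-6 plus nifuroxazide control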
NFkB inh 2: counter-screen for STAT3 inhibitors: NF-kappaB inhibition | shares compounds with STAT3 inh-1 | HEK293T NF-kB luciferase reporter, TNF-alpha induced | inhibition, % at 5.7 µM | 36% of 1,200 active;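 active = inhibition above the mean of solvent-only control wells plus 3 SD, cutoff set per campaign, cut at about 13% in these data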;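 also: 0% = TNF-alpha with DMSO and 100% = TNF-alpha with MG high control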
STAT1 inh 2: STAT1 inhibition in STAT3 inhibitor counter-screen; 27% of 1,200 active; NIH 3T3 STAT1-luciferase reporter, IFN-gamma induced, luminescence; shares compounds with STAT3 inh-1; inhibition, % at 5.7 µM;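 active = inhibition above the mean plus 3 SD of solvent-only control wells, limit set per screening run, cut at about 16% in these data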;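 also: 0% = DMSO with IFN-gamma and 100% = nifuroxazide control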
An asterisk follows results filed as active; nt = no result shown. Rows were chosen to be rich in hits. Some 2.4% of all compounds tested hit in one or more screens of this group.

SMILES | HSF1 inh | C8 TRAIL sens | HSP90 inh | STAT1 inh | STAT3 inh-1 | PPC-1+TRAIL kill | STAT3 inh-2 | NFkB inh 2 | STAT1 inh 2
COc1cccc(C(C(=O)NC(C)(C)C)N(CCC(C)C)C(=O)CCC(=O)Nc2cc(C)on2)c1OC (stereo not given) | 4 | 2 | -1 | 4 | 8 | 14 | nt | nt | nt
CC(=O)c1cccc(NC(=O)c2cccc3c(-c4cccnc4)coc23)c1 | nt | 33 | nt | nt | nt | nt | nt | nt | nt
CCOC(=O)c1cccc(NC(=O)/C=C/c2ccc3c(c2)OCO3)c1 | -3 | 85* | 4 | 9 | 19 | 33 | nt | nt | nt
CCn1c2ccccc2c2cc(NC(=O)CN(C)CC(=O)Nc3ccc(N4CCOCC4)cc3)ccc21 | 1 | -8 | 1 | -12 | -14 | 7 | nt | nt | nt
CCN(CC(=O)Nc1ccccc1C(F)(F)F)C(=O)CCS(=O)(=O)c1ccc(Cl)cc1 | 1 | -3 | nt | nt | nt | nt | nt | nt | nt
COc1ccc(N(C(=O)CCl)C(C(=O)NCCc2ccccc2)c2cccs2)cc1 (stereo not given) | -93* | 98* | 6 | 24 | 62* | 47 | 92* | -2 | 21*
Fc1cccc(/C=N/Nc2ccc3ccccc3n2)c1 | -25 | 38 | 0 | 34 | 60* | -3 | 17 | -4 | -82
CC(C)n1c(=O)c2ccccc2n1Cc1cn(Cc2cccnc2)nn1 | nt | -4 | nt | nt | nt | nt | nt | nt | nt
c1ccc2c(c1)[nH]c1c(N3CCCC3)ncnc12 | 2 | 10 | 1 | 17 | 46* | 8 | 39 | 18* | 23*
Cc1ccc2c(C)nc(Nc3nc(CSc4nc5ccccc5[nH]4)cc(=O)[nH]3)nc2c1 | -10 | 41 | -4 | 7 | 53* | 24 | 45* | 1 | 2
COc1cc(/C=N/Nc2ccc(C(F)(F)F)cn2)cc(OC)c1O | 22 | 12 | 0 | 0 | 48* | -19 | 27 | 0 | -3
Cc1cc(Cl)c(S(=O)(=O)N2CCSCC2)cc1OCC(=O)NC1CCCCC1 | 4 | 28 | -3 | 3 | 67* | -1 | 67* | 15* | 10
Cc1ccc(S(=O)(=O)Nc2ccccc2C(=O)Nc2nc(-c3ccc(F)cc3)cs2)cc1 | -1 | 53* | -6 | 30 | 45* | 25 | 33 | 18* | 26*
Cc1cc(C)nc(SCC(=O)Nc2ccc(N3CCOCC3)c(Cl)c2)n1 | nt | 11 | -2 | 22 | 45* | 0 | 51* | 12 | 24*
CNc1nc2c(c(=O)n(C)c(=O)n2C)n1Cc1ccccc1 | 1 | 10 | 1 | 16 | 55* | -7 | 34 | 13* | 18*
Cc1ccc(C(=O)Oc2ccccc2N2C(=O)C3CCCCC3C2=O)cc1 (stereo not given) | -4 | -2 | -1 | 4 | 54* | 1 | 38 | -1 | 6
Clc1ccc2nc(-c3ccc(Br)s3)cn2c1 | 25 | 59* | 11 | 5 | 58* | 40 | -31 | -34 | -140
O=C1NC[C@H](Cc2ccc(O)cc2)N(C[C@@H]2CCCN2C[C@H](Cc2ccc(O)cc2)N2C[C@H](Cc3ccccc3)N(CCc3ccccc3)C(=O)C2=O)C1=O | nt | -2 | nt | nt | nt | nt | nt | nt | nt
COc1ccc(N2C(=O)c3ccccc3NC(=O)C2C(=O)NCCc2ccccc2F)cc1 (stereo not given) | nt | -6 | nt | nt | nt | nt | nt | nt | nt
CCC(=O)OCOc1ccc(/C=C2/CCC(CN(C)C)C2=O)cc1 (stereo not given) | -24 | 72* | nt | nt | nt | nt | nt | nt | nt
O=c1c(Cl)c(Cl)cnn1Cc1ccccc1Cl | 24 | nt | -1 | 6 | 48* | 20 | 55* | 27* | 20*
Cn1c(=O)c2cc(NC(=O)CCc3cccnc3)ccc2n1Cc1ccc(F)cc1 | nt | -5 | nt | nt | nt | nt | nt | nt | nt
Cc1cc(C(=O)CSc2ncnc3ccccc23)c(C)n1C1CC1 | nt | 15 | nt | nt | nt | nt | nt | nt | nt
C/C(N)=C(/C#N)C(=O)CSc1nnc(-c2ccc3c(c2)OCO3)o1 | 50 | 5 | 4 | -37 | 48* | 27 | 18 | -9 | -97
N#Cc1c(NC(=O)CSc2nc(-c3ccccc3)cc(C(F)(F)F)n2)sc2c1CCC2 | -11 | 26 | 0 | 5 | -8 | -15 | nt | nt | nt
SMILES | HSF1 inh | C8 TRAIL sens | HSP90 inh | STAT1 inh | STAT3 inh-1 | PPC-1+TRAIL kill | STAT3 inh-2 | NFkB inh 2 | STAT1 inh 2
Cc1nnc(Cc2ccccc2)c2n[nH]c(C)c12 | nt | -6 | nt | nt | nt | nt | nt | nt | nt
O=C(NCc1ccc2c(c1)OCO2)c1nc(S(=O)(=O)Cc2ccccc2F)ncc1Cl | 107 | 31 | -3 | nt | nt | nt | nt | nt | nt
c1ccc(-c2noc(-c3ccc4c(c3)OCO4)n2)cc1 | -21 | 43 | -1 | -1 | 66* | 44 | 27 | 6 | -63
CC(C)C[C@H](NC(=O)CC[C@H]1O[C@@H](n2ccc(=O)[nH]c2=O)[C@H](O)[C@@H]1O)C(=O)O | nt | -2 | nt | nt | nt | nt | nt | nt | nt
O=C1C=C(OCCCl)CC(c2cccc(Cl)c2)O1 (stereo not given) | nt | 8 | nt | nt | nt | nt | nt | nt | nt
C[C@@H]1c2ccccc2N2C[C@H](Cc3ccc(C(=O)c4ccccc4)cc3)C[C@@H]12 | nt | 0 | nt | nt | nt | nt | nt | nt | nt
COc1cc(OC)cc(C(=O)N2CCN(S(C)(=O)=O)CC2)c1 | -82* | -3 | 0 | 2 | 10 | 16 | nt | nt | nt
CCNC(=S)NNC(=O)c1cc(-c2ccc(OC)cc2)nc2ccccc12 | -36 | 89* | 4 | 21 | 74* | 88* | 43 | 28* | 14
CC(CCCC(C)(C)O)NC(=O)c1cc(COc2ccc3ncccc3c2)on1 (stereo not given) | 0 | 14 | 4 | 30 | 63* | 10 | 63* | 21* | 24*
O=C(Nc1ccc2oc(-c3ccccc3)nc2c1)c1ccncc1 | 5 | 18 | 1 | -6 | 46* | 10 | 35 | 3 | -8
O=[N+]([O-])c1ccc2nc(-c3ccc(OC(F)F)cc3)cn2c1 | 7 | 27 | 17* | -21 | 66* | -22 | 36 | -30 | -87
O=C(/C=C/Nc1ccc(F)cc1)c1cccs1 | 32 | 61* | -2 | 22 | 51* | nt | -7 | -12 | -75
COc1ccc2c(c1)Cc1sc(NC(=O)c3ccco3)nc1-2 | 42 | -12 | -2 | -97 | 24 | 21 | nt | nt | nt
Cc1cc(NC(=O)Cc2ccccc2)c2ccccc2n1 | 1 | 37 | 2 | 32 | 72* | 14 | 69* | 22* | 25*
CCCC(=O)N1CCN(c2ccc(NC(=O)c3cc4ccccc4o3)cc2Cl)CC1 | -79* | 54* | 1 | 12 | 50* | 30 | 43 | 3 | -2
CCCCNS(=O)(=O)c1cccc(NC(=O)[C@H]2C[C@H](O)[C@@H](CO)O2)c1 | nt | -2 | nt | nt | nt | nt | nt | nt | nt
N/C(=N\OC(=O)/C=C/c1ccccc1)c1ccncc1 | 28 | -8 | 0 | -28 | 9 | nt | nt | nt | nt
O=C(Nc1ccc(Oc2ccccc2)cc1)C1CCN(c2c3c(nc4ncnn24)CCC3)CC1 | 2 | 40 | 3 | 21 | 52* | -5 | 47* | -4 | 11
NC(=O)c1sc2nc(-c3ccccc3)c3c(c2c1N)CCCC3 | 1 | 1 | 9 | 9 | 22 | nt | nt | nt | nt
